# Screening results as filed in PubChem BioAssay.
# DRD3 antagonist = antagonists of human D3 dopamine receptor; P35462; D3R cells, DiscoveRx beta-arrestin luminescence, antagonist mode; hits give low values; max response, negative = inhibition, %; 360,000 compounds, 2.5% hits; AID 652054; in the data active = max response below about -50%; inconclusive = no clear call, values can overlap the other calls; note: % is set by controls: 0 for no effect and ±100 for the full control effect
# Target sequence (P35462 whole entry, looked up): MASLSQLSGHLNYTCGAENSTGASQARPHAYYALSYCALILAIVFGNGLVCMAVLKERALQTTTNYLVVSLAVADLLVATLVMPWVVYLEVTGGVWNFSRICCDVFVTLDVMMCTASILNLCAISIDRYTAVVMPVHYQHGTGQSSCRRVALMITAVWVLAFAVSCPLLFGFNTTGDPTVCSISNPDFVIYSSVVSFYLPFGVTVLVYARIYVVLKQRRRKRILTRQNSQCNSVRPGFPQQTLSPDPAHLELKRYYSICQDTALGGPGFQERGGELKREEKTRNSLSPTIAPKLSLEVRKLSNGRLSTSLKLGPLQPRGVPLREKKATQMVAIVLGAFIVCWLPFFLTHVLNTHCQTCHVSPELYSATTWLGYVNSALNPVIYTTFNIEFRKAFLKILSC
#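 Cells expressing the human receptor were seeded at 1500 cells/well, incubated overnight at 37 degrees C in 5% CO2, then exposed to library compounds with dopamine controls for 90 minutes at 37 degrees C before luminescent detection.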
# KB-3-1 cytotox = KB-3-1 parental cell cytotoxicity. KB-3-1 viability, CellTiter-Glo ATP luminescence, 72 h. 400,000 compounds, 1.4% hits. AID 1347075. Potency, µM (doses to about 46.1 µM), hits mostly cytotoxic; note: potency is the fitted concentration of half-maximal effect; % is set by controls: 0 for no effect and ±100 for the full control effect; nearly all actives have a fitted effect of over 60% in size
#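 Multi-concentration cytotoxicity screen in KB-3-1 cells grown in DMEM lacking phenol red with 10% FBS. After 72 h at 37 °C with compound, ATP-dependent luminescence was recorded.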
# D3 ag = D3 dopamine receptor (human) agonism; max activation, %; D3R DiscoveRx beta-arrestin cells, luminescence, 90 min; P35462; 410,000 compounds, 0.58% hits; in the data active = max activation above about 30%; note: 0% is about no effect
#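 Cells at 1500/well, incubated overnight, then treated with pinned compounds (dopamine as control) for 90 min at 37 degrees C. DiscoveRx reagent added for 30 - 60 minutes at room temperature; luminescence read.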
# MCF10A rerep = induces DNA re-replication in MCF 10a normal breast cells; 350,000 compounds, 2.9% hits; Potency, µM (highest dose often 46.1 µM), without a hit: top-dose activity, positive = re-replication, actives largely listed as activators; AID 624296; MCF 10A DNA re-replication, Hoechst nuclear intensity, 48 h; note: potency is the fitted concentration of half-maximal effect; % of control where 0% means no effect; nearly all actives have a fitted effect of over 50% in size
# SW480 rereplic = inducers of DNA re-replication in SW480 colon cancer cells | 340,000 compounds, 1.8% hits | SW480 DNA re-replication, Hoechst DNA content imaging, 48 h | Potency, µM (top dose mostly 46.1 µM), for the others: top-dose re-replication activation, most hits filed as activators; note: potency is the fitted concentration of half-maximal effect; % of control where 0% means no effect; nearly all actives have a fitted effect of over 55% in size
#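 Image-based DNA-content assay: after two days of treatment, nuclei were labelled with the DNA dye Hoechst and imaged, and hits were compounds raising the count of nuclei showing high fluorescence intensity.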
# KB-V1 MDR tox = KB-V1 MDR subline cytotoxicity; 400,000 compounds, 3.4% hits; Potency, µM (titrated, usually from 46.1 µM), usual class: cytotoxic; KB-V1 MDR cells viability, CellTiter-Glo, 72 h; note: potency is the fitted concentration of half-maximal effect; % is set by controls: 0 for no effect and ±100 for the full control effect; nearly all actives have a fitted effect of over 60% in size
#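 KB-V1 cells (P-gp-expressing MDR subline of KB-3-1) in phenol-red-free DMEM with 10% FBS were exposed to library compounds over a concentration series for 72 h at 37 degrees C. Viability read by CellTiter-Glo luminescence; concentration-effect curves fitted after normalization.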
# Active calls of the source: *; i = inactive; ? = inconclusive; . = not tested or not shown; [ ] = remark or other dose. A selection: hits, their analogues and other compounds. The true share with any hit is near 8.9%. Unless noted, calls come from the whole dose curve; as a rule, active = well fitted curve in the direction sought with a large enough effect; inconclusive = small, poorly fitted or top-dose-only effect, or another doubt; inactive = no such curve, though single readings can be large; an effect the other way counts as inactive or inconclusive.
SMILES,DRD3 antagonist,KB-3-1 cytotox,D3 ag,MCF10A rerep,SW480 rereplic,KB-V1 MDR tox
COCCNC(=O)NC1(C(F)(F)F)Oc2ccc(Cl)cc2O1 (stereo not drawn),-16.2,23.1µM*,-1.6,15.2%,3.1%,?
CCCc1nnc(-c2cc(OC)c(OC)c(OC)c2)o1,-18.7,i,-3.8,13.7%,-9.7%,i
COc1ccc(CCNC(=O)CSc2nnc(-c3ccc(C)cc3)c(-c3ccc(C)cc3)n2)cc1OC,.,i,8.1,.,.,i
CCc1nnc(NC(=O)CSc2nnc3scc(-c4ccc(C)cc4)n23)s1,-4.2,i,20.4,-19.4%,1.6%,i
CN1CCN(CCOCCOc2ccc(Br)cc2Cl)CC1,-61.2*,i,-20.1,?,5.2%,i
COc1ccc(OC)c(-c2noc(N3CCN(c4ccc(C(C)=O)cc4)CC3)n2)c1,.,i,0.3,.,.,i
Cc1c2cnn(-c3ccccc3)c(=O)c2c(C)n1CC(=O)N1CCN(c2ccc(F)cc2)CC1,.,i,-3.3,.,.,i
Cc1ccc(C(=O)Nc2ncc(Cc3ccc(F)cc3)s2)o1,18.2,5.8µM*,1.2,?,-2.1%,9.2µM*
Cc1ccc(CN2CCN(CC(=O)NCCCN3CCN(c4ccc(F)cc4)CC3)C2=O)cc1,?,16.4µM*,-44.3,4.6%,-2.6%,i
O=C(NCc1ccccc1Cl)c1ccc(NC(=O)c2nsc3ccccc23)cc1,.,i,0.7,.,.,i
CCOC(=O)C(CC)Sc1nnc2n1C(C)(C)Cc1ccccc1-2 (stereo not drawn),-15.9,i,-6.7,16.2%,1.0%,16.4µM*
O=C1CC(c2ccc(F)cc2)Cc2nc(NCC3CCCO3)ncc21 (stereo not drawn),29.8,i,1.7,0.7%,-8.9%,20.6µM*
C#CCOc1nc2c(c(=O)n(C)c(=O)n2C)n1Cc1ccccc1,13.8,i,3.4,9.5%,-9.6%,i
COC(=O)c1ccc(CN2CCC(CO)(CCOc3ccccc3)CC2)cc1,?,i,-15.9,4.4%,?,i
CCN1C(=O)N(CC)C(O)(c2ccccc2)C1(O)c1ccccc1 (stereo not drawn),?,i,-1.2,2.0%,-4.4%,?
C(=N\NC1=Nc2cccc3cccc1c23)/c1ccccn1,4.8,23.1µM*,0.7,?,14.4%,?
Cc1cc(C)c(NC(=O)c2cccc3c2C(=O)N(C2CCCCC2)C3)c(C)c1,8.3,20.6µM*,0.0,?,-6.7%,?
Cc1cc(C)cc(N/C(N)=N/c2nc(C)cc(C)n2)c1,20.2,?,6.2,?,?,20.6µM*
Cc1ccccc1Oc1cc(NC(=O)CCCn2nc(C)c([N+](=O)[O-])c2C)cc([N+](=O)[O-])c1,-17.2,i,1.3,1.8%,23.1%,3.26µM*
Cc1ccc(CNC(=O)c2nn(C)c(C)c2[N+](=O)[O-])cc1,-27.6,i,-2.0,-71.7%,0.517µM*,i
Cc1ccc(OCCCCCCN2CCNCC2)c(Br)c1,-4.5,i,-14.1,?,?,i
O=C(NC(=S)Nc1ccc(N2CCOCC2)cc1)c1ccco1,-19.6,i,-5.6,13.7%,?,16.4µM*
O=C(NCCCN1CCOCC1)c1ccc(Sc2ccccc2Cl)c([N+](=O)[O-])c1,-20.3,?,-4.5,?,?,13µM*
Cc1cccc(Nc2nc(-c3ccccn3)cs2)n1,-79.0*,9.2µM*,-41.0,21.1%,?,0.517µM*
Cc1c(NC(=O)C(F)(F)F)ccc2nc3c(=O)n(C)c(=O)n(C)c3nc12,.,i,0.5,.,.,13µM*
SMILES,DRD3 antagonist,KB-3-1 cytotox,D3 ag,MCF10A rerep,SW480 rereplic,KB-V1 MDR tox
Clc1nc(NCc2ccco2)c2ccccc2n1,.,i,.,.,.,i
O=C(Nc1ccc(F)cc1F)c1noc2c1CCc1ccccc1-2,.,i,-5.6,.,.,i
Cc1cc(C(=O)Cn2ncc(Cl)c(Cl)c2=O)c(C)n1CC(F)(F)F,-58.8*,?,-8.7,2.59µM*,5.8µM*,?
Cc1ccc(NC(=O)c2cccc3c2C(=O)N(C2CCCCC2)C3)c(C)c1,-9.3,i,3.1,0.7%,1.3%,i
Cc1ccc(C(=O)O)cc1-c1ccc(/C=C2\SC(=O)N(CC(=O)Nc3ccccc3)C2=O)o1,-18.1,i,-9.2,23.1µM*,-26.0%,i
Cc1cccc(CNC(=O)Cc2ccc(NC(=O)N3CCCCc4ccccc43)cc2)c1,.,i,-4.4,.,.,i
CCc1cccc(NC(=O)CN(C)S(=O)(=O)c2ccc3c(c2)CCCN3C(C)=O)c1,.,i,6.8,.,.,i
CCC(C(=O)NC1CCCC1)N(Cc1ccc2c(c1)OCO2)C(=O)c1snc(C(N)=O)c1N (stereo not drawn),?,i,6.5,4.3%,-1.9%,i
Cc1ccc(NC(=O)c2ccc(CN3CC(=O)N4CCCCC4C3=O)cc2)cc1 (stereo not drawn),.,.,-10.4,.,.,.
COc1ccc(CCNC(=O)c2ccc(Nc3nc4ccccc4n4nnnc34)cc2)cc1OC,.,i,-2.3,.,.,i
Cc1ccc(-n2ncc3c(NNC(=O)Cc4ccccc4)ncnc32)cc1,-18.2,i,-9.4,23.1µM*,-16.8%,?
Cc1ccc(NC(=O)N2CCN(Cc3ccc4c(c3)OCO4)CC2)cc1,?,i,-14.8,0.0%,-0.8%,20.6µM*
CCCCC(=O)N1CCCC(c2nc(-c3cccc(OC)c3)no2)C1 (stereo not drawn),18.1,i,-0.6,-2.5%,-3.2%,i
COCCNC(=O)c1ccc(CN2CCC(Cc3ccccc3)CC2)cc1,-26.1,i,-16.2,15.5%,?,i
COCCN(C(=O)COC(=O)c1ccco1)c1c(N)n(Cc2ccccc2)c(=O)[nH]c1=O,-4.1,i,5.2,1.1%,-2.6%,i
Cc1ccc(NC(=O)c2sc3ncn(Cc4cccc(F)c4)c(=O)c3c2C)c(Br)c1,.,i,-12.3,.,.,i
O=C1C(Cl)=C(NCCCN2CCOCC2)C(=O)N1CCc1ccccc1,-19.0,i,-1.9,-2.7%,-3.3%,i
O=C(CSc1nc2cc3ccccc3cc2[nH]1)Nc1cccc(C(F)(F)F)c1,.,i,-14.7,.,.,i
Cc1ccc(C)n1-c1ccc(C(=O)/C=C/N(C)C)cc1,-14.5,i,0.7,23.1µM*,?,i
CN(/N=C/c1ccc(O)cc1O)c1nc(-c2ccccc2)cc(-c2ccccc2)n1,?,?,-27.5,18.4µM*,?,i
CCc1nnc(NC(=O)c2oc3ccc(Br)cc3c2C)s1,-5.8,i,1.3,20.6µM*,-3.7%,i
COCCCNCCCOc1ccc(Cl)cc1Br,?,i,-6.7,1.0%,-1.8%,i
C=CCN(c1ccccc1OC)S(=O)(=O)c1cccc(C(=O)OCC(=O)N2CC(C)OC(C)C2)c1 (stereo not drawn),12.2,i,0.2,10.8%,6.6%,4.11µM*
Cc1cccc(-n2nc(C(=O)c3ccco3)cc(-c3nc4ccccc4[nH]3)c2=N)c1,-0.6,i,-1.8,-2.4%,2.0%,i
Fc1ccc(-n2cc(-c3ccccc3)c3c(N4CCOCC4)ncnc32)cc1,?,i,-11.2,?,14.1%,?
CC(C)c1ccc(NC(=O)CSC2=Nc3ccccc3C3=NC(CC(=O)NCc4ccc(F)cc4)C(=O)N23)cc1 (stereo not drawn),.,i,-2.2,.,.,i
